Data from publication PMC4552634, “A New Set of Chemical Starting Points with Plasmodium falciparum Transmission-Blocking Potential for Antimalarial Drug Discovery” (PLoS ONE, 2015).
Among all 13,000 compounds or so, about 3,200 (25%) showed an effect of 50% or more. Some of the results follow.

The compounds below were run on P. falciparum stage V gametocytes. Settings: 48 h, 5 µM; inhibitor.
Parameters: BacTiter-Glo ATP luminescence viability of purified stage V gametocytes in 384-well plates, per cent inhibition versus DMSO

Point of comparison: `COc1ccc(NC(=O)/C=C/c2cc(Br)ccc2F)cc1OCCN(C(C)C)C(C)C` [TCMDC-140668], “% Inhibition” value -43.25%. Against it:
- O=C(NC1CCCc2ccccc21)[C@@H]1CCCN1C(=O)c1ccc(O)c(-c2ccc(Cl)c(Cl)c2)c1 (stereo partly shown) [TCMDC-140867] — higher, 31.83%
- COC(=O)c1ccc(CC(C)NCC(O)c2cccc(SC(F)(F)F)c2)cc1 (stereo not shown) [TCMDC-131494] — higher, 25.48%
- CCCC(N)C(=O)NC1CCN(c2c(F)c(N)c3c(=O)c(C(=O)O)cn4c3c2Oc2ccccc2-4)C1 (stereo not shown) [TCMDC-125701] — higher, 40.26%
- Cc1cc(CNC(c2ccccc2)C2CCC2)cc(C)c1O (stereo not shown) [TCMDC-134518] — higher, -25.25%
- Cc1nc2nc(N)nc(N)c2c(C)c1Cc1ccc(C(F)(F)F)cc1 [TCMDC-137656] — higher, -0.8923%
- N#Cc1ccccc1Sc1ccccc1C(=O)Nc1ccc2ccccc2n1 [TCMDC-125464] — higher, 33.3%
- O=C(/C=C/c1cc(F)c(F)cc1F)N1CCC(CN2CCC(c3c[nH]c4ccccc34)CC2)CC1 [TCMDC-140383] — higher, -20.73%
- O=C(/C=C/c1ccc([N+](=O)[O-])cc1)N1CCC(CCN2CCC(c3c[nH]c4ccccc34)CC2)CC1 [TCMDC-139940] — higher, -27.66%
- O=C(/C=C/c1cc([N+](=O)[O-])ccc1Cl)N1CCC(CCN2CCC(c3c[nH]c4ccccc34)CC2)CC1 [TCMDC-139911] — higher, 95.76%
- O=C(C=Cc1ccccc1O)N1CCC(CN2CCC(c3c[nH]c4ccccc34)CC2)CC1 [TCMDC-139912] — lower, -49.08%
- O=C(/C=C/c1ccc(Cl)cc1Cl)N1CCC(CCN2CCC(c3c[nH]c4ccccc34)CC2)CC1 [TCMDC-139711] — higher, 81.98%
- O=C(C=Cc1ccc(Br)cc1)N1CCC(CCN2CCC(c3c[nH]c4ccccc34)CC2)CC1 [TCMDC-139939] — higher, 87.97%
- O=C(/C=C/c1ccccc1O)N1CCC(CCN2CCC(c3c[nH]c4ccccc34)CC2)CC1 [TCMDC-139712] — higher, 101.8%
- O=C(/C=C/c1cc([N+](=O)[O-])ccc1Cl)NC1CCC(CN2CCC(c3c[nH]c4ccccc34)CC2)CC1 (stereo not shown) [TCMDC-139907] — lower, -55.07%
- CCCc1ccc(NC(=O)c2ccc(CN3CCCN(CC4CCCCC4)CC3)cc2)cc1 [TCMDC-136420] — higher, -21.41%
- FC(F)(F)c1ccc2[nH]c(-c3ccc(-c4ccc(CN5CCN(c6cnccn6)CC5)cc4)s3)nc2c1.O=C(O)C(F)(F)F [TCMDC-132677] — higher, 4.163%
- COc1cc(Cc2cnc(N)nc2N)cc(OCCCCC2SC(=O)NC2=O)c1OC (stereo not shown) [TCMDC-137185] — higher, -7.728%
- Cc1cnc(NC(=O)c2cn(-c3ccccc3)nc2-c2cccs2)s1 [TCMDC-124433] — higher, 10.72%
- COc1cc2c(c(OC)c1OC)C[C@H]1c3c(cc4c(c3-2)OCO4)CCN1C [TCMDC-138525] — lower, -52.76%
- N#Cc1ccc2[nH]cc(CN3CCC4(CC3)CN(CCNCc3ccccc3)C(=O)O4)c2c1 [TCMDC-136732] — higher, -34.87%
- COc1ccc2ncc(F)c(CCN3C[C@H](CNCc4cc(F)c5c(c4)NC(=O)CO5)[C@H](O)C3)c2n1 [TCMDC-136203] — higher, 28.74%
- Nc1nc2c(ncn2OC[C@H](CO)OCP(=O)(O)O)c(=O)[nH]1 [TCMDC-131639] — higher, 4.722%
- O=C(/C=C/c1cc(C(F)(F)F)ccc1F)N1CCC(CN2CCC(c3c[nH]c4ccccc34)CC2)CC1 [TCMDC-139857] — higher, -24.43%
- O=C(/C=C/c1cc(F)cc(C(F)(F)F)c1)N1CCC(CN2CCC(c3c[nH]c4ccccc34)CC2)CC1 [TCMDC-140385] — higher, -12.95%
- O=C(/C=C/c1ccc(C(F)(F)F)cc1)N1CCC(CCN2CCC(c3c[nH]c4ccccc34)CC2)CC1 [TCMDC-139761] — higher, 107.6%
- CCN(CC)CCN(Cc1ccc(-c2ccc(C(F)(F)F)cc2)nc1)C(=O)Cn1cc(Cc2cnn(C)c2)c(=O)n2nc(-c3ccccc3)cc12 [TCMDC-140691] — higher, 119%
- CCCCN1Cc2c(n(CC(=O)Nc3ccccc3)c3cc(-c4ccccc4)nn3c2=O)C1=O [TCMDC-125585] — higher, -0.9231%
- CCN(CC)CCN(Cc1ccc(-c2ccc(C(F)(F)F)cc2)cc1)C(=O)Cn1cc(Cc2cnn(C)c2)c(=O)n2nc(-c3ccccc3)cc12 [TCMDC-140690] — higher, 119.2%
- COc1ccc2nccc([C@@H](O)CN3CCC(NC(=O)/C=C/c4cccc(C)c4)CC3)c2c1 [TCMDC-141114] — higher, -1.317%
- O=C(NC1CCN(CCc2c[nH]c3ccc(F)cc23)CC1)c1ncc(-c2ccccc2)[nH]1 [TCMDC-131972] — higher, 5.191%
- Cc1ccc(NC(=O)Nc2ccc(Br)cc2)cc1OCCN(C)C [TCMDC-140087] — higher, -42.58%
- CCOC(=O)CN(c1ccc(Br)cc1OCCOc1cc(Br)ccc1N(CC(=O)OCC)C(C)C(=O)OCC)C(C)C(=O)OCC (stereo not shown) [TCMDC-132003] — higher, 102%
- C=CCc1cc(SC)ccc1Oc1ccc(N)cc1 [TCMDC-137690] — lower, -96.62%
- Cc1c(-c2cccc(NC(=O)C(C)(C)Oc3ccc(Cl)cc3)c2)nc2ncccn12 [TCMDC-124460] — higher, 51.92%
- CCOc1ccccc1C(=O)Nc1cccc(-c2nc3ncccn3c2C)c1 [TCMDC-124461] — higher, 18.92%
- Cc1ccccc1C(=O)Nc1cccc(-c2nc3ncccn3c2C)c1 [TCMDC-125138] — higher, 25.46%
- CN(c1cc(NC(=O)c2cccs2)ccn1)C1CCN(Cc2cccc(C#N)c2)CC1 [TCMDC-134970] — higher, 39.85%
- Cc1[nH]c(C)c(-c2ccc(Oc3ccc(Cl)c(Cl)c3)cc2)c(=O)c1Cl [TCMDC-137396] — higher, 73.66%
- Cc1[nH]c(C)c(-c2ccc(Cl)cc2Cl)c(=O)c1Br [TCMDC-137428] — higher, 6.285%
- Cc1[nH]c(C)c(-c2ccc(Oc3ccc(Cl)cc3Cl)cc2)c(=O)c1Br [TCMDC-137533] — higher, 62.65%
- Cc1[nH]c(C)c(-c2ccc(Oc3ccc(Cl)c(Cl)c3)cc2)c(=O)c1Br [TCMDC-137397] — higher, 72.37%
- Cc1[nH]c(C)c(-c2ccc(Oc3cc(Cl)cc(Cl)c3)cc2)c(=O)c1Br [TCMDC-137392] — higher, 48.81%
- Cc1[nH]c(C)c(-c2ccc(Oc3ccc(Cl)cc3)c(Cl)c2)c(=O)c1Br [TCMDC-137409] — higher, 21.95%
- Cc1noc(C)c1-c1ccc(C(=C2CCCCCC2)c2ccc(O)cc2)cc1 [TCMDC-135873] — higher, -11.65%
- CCCCCc1cc(O)c2c(c1)OC(C)(C)C=C2C1=CCN(Cc2ccsc2)CC1 [TCMDC-131400] — lower, -46.98%
- COc1cc(NC(=O)c2c(-c3c(F)cccc3Cl)noc2C)c(OC)cc1Cl [TCMDC-123635] — higher, 20.08%
- Cc1ccc(NC(=O)c2cccc(CN3CCCN(Cc4cccc(O)c4)CC3)c2)cc1 [TCMDC-135961] — higher, 28.04%
- CCN1CCN(Cc2c(O)ccc3c(=O)c(Oc4cc(C)cc(C)c4)c(C(F)(F)F)oc23)CC1 [TCMDC-125696] — higher, 11.78%
- NC1=NC2(CCCCC2)N(Cc2ccc(Cl)c(Cl)c2)C(N)=N1 [TCMDC-136304] — higher, -26.78%
- CN1CC=C(c2c[nH]c3ccc(C(=O)c4nccs4)cc23)CC1 [TCMDC-137277] — higher, 17.28%
- Cc1cc(Nc2ccccc2)nc(NCCOc2ccccc2)n1 [TCMDC-137574] — higher, 48.49%
- O=C(O)c1cccc2c(-c3ccncc3)cccc12 [TCMDC-139219] — higher, 9.999%
- Cn1ccnc1S(=O)(=O)CCNCc1ccc(-c2ccc3ncnc(Nc4ccc(OCc5cccc(F)c5)c(Cl)c4)c3c2)o1 [TCMDC-138564] — higher, 21.76%
- CCOc1ccc(S(=O)(=O)N(C)c2ccc(OCC(=O)Nc3nccs3)cc2)cc1 [TCMDC-123622] — higher, 21.93%
- O=C(COc1ccc(C(=O)c2ccccc2)cc1)Nc1nccs1 [TCMDC-124432] — higher, -13.79%
- Cc1ccc(C(CC(=O)Nc2nccs2)c2ccc(OC(C)C)cc2)cc1 (stereo not shown) [TCMDC-124467] — higher, 72.01%
- O=C(/C=C/c1ccc(Cl)c(Cl)c1)NCCCCCN1CCC(NC(=O)c2ccc([N+](=O)[O-])cc2)CC1 [TCMDC-135843] — higher, 15.45%
- CCOc1cc(C(=O)N[C@@H](Cc2ccccc2)[C@H](O)CNC(C)(C)c2cccc(OC)c2)cc(N2CCCS2(=O)=O)c1 [TCMDC-134403] — higher, 22.2%
- CCN1CCc2c1cc(C(=O)N[C@@H](Cc1ccccc1)[C@H](O)CNC(C)(C)c1cccc(C(F)(F)F)c1)cc2N1CCCCS1(=O)=O [TCMDC-135451] — higher, 62.24%
- CCn1cnc2c(N3CCCS3(=O)=O)cc(C(=O)N[C@@H](Cc3ccccc3)[C@H](O)CNC(C)(C)c3cccc(C(F)(F)F)c3)cc21 [TCMDC-135450] — higher, 36.58%
- CCCN(CCC)C(=O)c1cc(C(=O)N[C@@H](Cc2ccccc2)[C@H](O)CNCc2cccc(C(F)(F)F)c2)cc(N2CCCCS2(=O)=O)c1 [TCMDC-138883] — higher, -16.54%
- CCn1ccc2c(N3CCCCS3(=O)=O)cc(C(=O)N[C@@H](Cc3ccccc3)[C@H](O)CNC3CCCCC3)cc21 [TCMDC-135314] — higher, 53.3%
- CCCN(CCC)C(=O)c1cc(C(=O)N[C@@H](Cc2ccccc2)[C@H](O)CNC(C)(C)c2cccc(C(F)(F)F)c2)cc(N2CCCCS2(=O)=O)c1 [TCMDC-134675] — higher, 20.25%
- CCn1ccc2c(N3CCCS3(=O)=O)cc(C(=O)N[C@@H](Cc3ccccc3)[C@H](O)CNC3CCCCC3)cc21 [TCMDC-135315] — higher, 41.25%
- CCCN(CCC)C(=O)c1cc(C(=O)N[C@@H](Cc2ccccc2)[C@H](O)CNCc2cccc(OC)c2)cc(N2CCCCS2(=O)=O)c1 [TCMDC-138893] — higher, -16.98%
- CCn1ccc2c(N3CCCCS3(=O)=O)cc(C(=O)N[C@@H](Cc3ccccc3)[C@H](O)CNC(C)(C)c3cccc(C(F)(F)F)c3)cc21 [TCMDC-135317] — higher, 87.8%
- CCn1cnc2c(N3CCCCS3(=O)=O)cc(C(=O)N[C@@H](Cc3ccccc3)[C@H](O)CNC3CCOCC3)cc21 [TCMDC-135662] — higher, 16.67%
- CCCN(CCC)C(=O)c1cc(C(=O)N[C@@H](Cc2ccccc2)[C@H](O)CNC(C)(C)c2cccc(OC)c2)cc(N2CCCCS2(=O)=O)c1 [TCMDC-134674] — higher, 75.74%
- CCn1ccc2c(N3CCCS3(=O)=O)cc(C(=O)N[C@@H](Cc3ccccc3)[C@H](O)CNC(C)(C)c3cccc(OC)c3)cc21 [TCMDC-134672] — higher, 43.65%
